WRN helicase inh = blocks human WRN helicase; WRN helicase unwinding, fluorescent forked duplex, kinetic; Potency, µM (doses to about 114 µM), for the others: at the top dose activity change, negative = inhibition, hits mostly inhibitors; hit rate 0.46% among 360,000; Q14191; AID 651768; further: on the % scale 0 is the no-effect control and ±100 the full control effect; nearly all actives have a fitted effect of over 55% in size
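Fluorescence dequenching readout, ex 525 nm/em 598 nm, kinetic mode: forked duplex DNA (100 nM final) with adjacent fluorophore and quencher unwound by WRN (20 nM final) with 2 mM ATP. Compound preincubation 15 min, room temperature.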
POLH inh = blocks human DNA polymerase eta activity | Q9Y253 | Potency, µM (highest dose often 114 µM), for the others: at the highest dose activity change, negative = inhibition, hits mostly inhibitors | hit rate 1.2% among 390,000 | recombinant Pol eta, fluorescent DNA replication assay; further: on the % scale 0 is the no-effect control and ±100 the full control effect
Target sequence (Q9Y253 whole entry, looked up): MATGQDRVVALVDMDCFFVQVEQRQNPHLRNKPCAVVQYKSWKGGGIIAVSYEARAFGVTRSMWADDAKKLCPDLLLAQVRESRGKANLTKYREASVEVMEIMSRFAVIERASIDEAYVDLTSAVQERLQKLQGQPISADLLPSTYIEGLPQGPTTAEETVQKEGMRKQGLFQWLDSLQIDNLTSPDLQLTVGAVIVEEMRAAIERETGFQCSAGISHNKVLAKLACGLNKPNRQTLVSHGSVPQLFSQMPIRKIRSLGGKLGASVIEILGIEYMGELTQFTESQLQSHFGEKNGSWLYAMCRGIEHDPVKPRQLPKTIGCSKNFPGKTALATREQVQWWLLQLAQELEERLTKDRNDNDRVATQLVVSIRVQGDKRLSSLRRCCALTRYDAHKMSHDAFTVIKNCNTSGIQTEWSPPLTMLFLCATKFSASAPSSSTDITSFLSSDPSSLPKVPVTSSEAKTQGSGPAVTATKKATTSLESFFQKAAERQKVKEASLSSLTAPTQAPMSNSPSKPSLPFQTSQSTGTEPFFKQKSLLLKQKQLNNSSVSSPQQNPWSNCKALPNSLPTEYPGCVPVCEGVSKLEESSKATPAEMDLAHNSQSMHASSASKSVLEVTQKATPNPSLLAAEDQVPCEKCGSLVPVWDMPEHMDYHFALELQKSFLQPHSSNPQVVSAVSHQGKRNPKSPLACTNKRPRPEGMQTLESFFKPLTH
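Pol eta (10 nM) was preincubated with compounds for 15 min at room temperature, after which fluorescent replication substrate (50 nM final) was added to start the reaction. Fluorescence was read kinetically at 0 and 10 min.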
Pol beta inh = blocks human DNA polymerase beta activity; AID 485314; P06746; Potency, µM (titrated, usually from 114 µM), without a hit: top-dose activity change, negative = inhibition, usual class: inhibitors; Pol beta primer extension/strand displacement, fluorescence kinetic; hit rate 1.3% among 340,000; further: on the % scale 0 is the no-effect control and ±100 the full control effect
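Enzyme-only controls used 10 nM Pol beta; buffer lacking enzyme served as negative control. Compound preincubated 15 min, then 50 nM substrate added; 0 and 10 min reads at room temperature.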
Pol kappa inh = blocks human DNA polymerase kappa activity. Q9UBT6. purified Pol kappa, fluorescent DNA synthesis assay, 10 min. Potency, µM (doses to about 107 µM), for the others: at the highest dose activity, negative = inhibition, most hits filed as inhibitors. hit rate 0.53% among 400,000. AID 588579; further: on the % scale 0 is the no-effect control and ±100 the full control effect
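Enzyme at 10 nM met test compounds for 15 min at room temperature. Substrate addition (50 nM final) began the reaction, which was monitored by fluorescence at 0 and 10 min.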
L3MBTL1 inh = blocks human L3MBTL1; AlphaScreen L3MBTL1–H3K9me1 peptide binding; Potency, µM (titrated, usually from 57.1 µM), for inactives: at the highest dose activity, negative = inhibition, hits mostly inhibitors; hit rate 0.66% among 230,000; AID 485360; further: on the % scale 0 is the no-effect control and ±100 the full control effect; nearly all actives have a fitted effect of over 60% in size
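Read-out is AlphaScreen signal from streptavidin donor and nickel chelate acceptor beads (10 ug/mL final each) bridging L3MBTL1 (50 nM) and biotinylated K9-monomethylated H3(1-15) peptide (75 nM), after 30 min compound exposure at room temperature.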
POLI inh = DNA polymerase iota (human) inhibition | Q9UNA4 | Pol iota fluorescent replication assay, 10 min | Potency, µM (doses to about 115 µM), for the others: at the top dose activity, negative = inhibition, hits mostly inhibitors | hit rate 1% among 390,000
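Fluorescent replication assay read twice, at 0 min and 10 min after adding 50 nM (final) substrate. Enzyme (10 nM) and compounds were first incubated 15 min at room temperature; enzyme-free buffer wells were negative controls.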
An asterisk follows results filed as active; u = inconclusive; x = no result shown; [ ] = another dose, or the depositor's remark. Sampled rows, rich in hits. Any-hit rate of the full collection: about 2.5%. The call rests on the fitted dose curve; in most records, active means well fitted curve in the direction sought with a large enough effect; inconclusive means small, poorly fitted or top-dose-only effect, or another doubt; inactive means no such curve, though single readings can be large; an effect the other way counts as inactive or inconclusive. Potency means the concentration at half of the fitted maximal effect.

SMILES	WRN helicase inh	POLH inh	Pol beta inh	Pol kappa inh	L3MBTL1 inh	POLI inh
COc1cccc2cc(/C(C)=N/Nc3nc(-c4cc(C)ccc4C)cs3)c(=O)oc12	u	50µM*	40µM*	-8%	-6%	-15%
CC(C)(C)NC(=O)CSc1nnc(NC(=O)c2ccccc2Cl)s1	7%	-6%	1%	-12%	-18%	-12%
COc1ccc(S(=O)(=O)CC(=O)c2cc3cccc(C)c3oc2=O)cc1	-28%	50µM*	u	-25%	x	u
Cc1cc2c(=O)cc(-c3ccccc3)oc2c(C(=O)O)c1C	-4%[57.1 µM]	x	x	x	x	x
COc1cccc(N=Nc2c(=O)[nH]n3c(=O)c4c([nH]c23)CCC4)c1	u	50µM*	u	-31%	u	u
Cc1c(C(=O)N2CCN(c3ccccc3)CC2)oc2c(Cl)cccc12	2%	-19%	x	1%	-6%	33%
Cc1ccc(NC(=O)Cn2cc(S(=O)(=O)Cc3ccccc3)c3ccccc32)cc1C	x	u	1%	-8%	x	36%
O=C(N/N=C/c1cc(Br)c(Br)o1)C(O)c1ccccc1 (stereo not drawn)	u	50µM*	22µM*	-39%	-27%	u
CCN(CC)c1nc2ccccc2n2cnnc12	0%	-4%	8%	-7%	-1%	89µM*
CCSc1nc(O)cc(=O)[nH]1	0%	u	47%	-4%	x	-26%
COc1ccc(-n2c(-c3ccc(C(C)(C)C)cc3)n[nH]c2=S)c(OC)c1	-3%	-13%	x	x	x	x
CC(C)CCN1C(=O)c2ccc(-c3nc4ccccc4c(=O)o3)cc2C1=O	-5%	6%	30%	-7%	0%	6%
COc1cccc(/C=N/Nc2ncnc3scc(-c4ccccc4)c23)c1O	-14%	-28%	5%	-12%	32µM*	19%
Cc1cc(N(C)NC(=S)Nc2ccccc2)nc(C)n1	7%	-18%	3%	1%	2%	22%
O=[N+]([O-])c1ccc(O)c(/C=N/Nc2ccccn2)c1	-11%	-7%	-12%	-19%	13µM*	6%
COc1ccc(CN(C)CC(=O)NC2CCCc3ccccc32)cc1OC (stereo not drawn)	-4%	-12%	-17%	-4%	x	117%
CC1CCCC(C)N1C(=O)COC(=O)c1ccc([N+](=O)[O-])o1 (stereo not drawn)	-3%	50µM*	x	-13%	-18%	50µM*
Cc1ccc(NC(=O)Cn2c(=O)oc3ccccc32)cc1Cl	-20%	0%	40µM*	-23%	x	92%
CCOC(=O)c1ccc(N=C2SC(C(=O)NC)CC(=O)N2Cc2ccc(F)cc2)cc1 (stereo not drawn)	-1%	-18%	39%	2%	x	174%
Cc1nnc(SC(C)C(=O)NC2CCCCC2C)s1 (stereo not drawn)	-21%	1%	x	-8%	-10%	4%
Cc1c(OCC(=O)NC(Cc2ccc(Cl)cc2)C(=O)O)ccc2c1oc(=O)c1ccccc12 (stereo not drawn)	0%[11.6 µM]	50µM*	0%	-17%	x	5%
COc1ccc(-c2csc(C(C#N)=C(O)CSc3nccn3C)n2)cc1OC	u	45µM*	x	-25%	x	14µM*
COc1ccc2nc3ccccc3nc2c1N	-30%	-24%	0%	-19%	u	u
N#Cc1ccccc1OCC(=O)OCC(=O)NCc1ccc2c(c1)OCO2	-1%	-2%	x	-2%	2%	-10%
O=C1c2cccc3cc([N+](=O)[O-])cc(c23)C(=O)N1/N=C/c1ccc(O)cc1O	u	50µM*	40µM*	u	u	u
SMILES	WRN helicase inh	POLH inh	Pol beta inh	Pol kappa inh	L3MBTL1 inh	POLI inh
O=C(/C=C/c1ccco1)N1CCC(Cc2ccccc2)CC1	u	u	u	u	-27%	40µM*
CCc1nnc(NS(=O)(=O)c2ccc(NC(=O)c3ccccc3C)cc2)s1	2%	-5%	-1%	-12%	x	-24%
Oc1ccc(Cl)c2cccnc12	5%	-8%	x	-12%	x	9%
CCCC[C@]12Cc3cc(C#N)ccc3C(O1)c1c(c3ccccc3oc1=O)O2	x	x	33%[22.9 µM]	x	x	x
COc1ccc(-c2nn(-c3ccccc3)cc2/C=C(\CC(=O)O)c2nc3ccccc3s2)cc1OC	u	56µM*	u	u	33%	u
CCCC[C@@H]1C[C@H]1[C@@H](NC(=O)c1ccco1)c1ccc(C(=O)OC)cc1	-18%	32µM*	x	-18%	x	12%
Nc1ccc(O)c2c(=O)cc(-c3ccccc3Cl)oc12	-12%	-12%	22µM*	-11%	-9%	-19%
Cc1cccc(N2CCN(S(=O)(=O)c3ccc(-c4coc(C)n4)cc3)CC2C)c1 (stereo not drawn)	-6%	-7%	1%	0%	x	18%
CCOC(=O)CN=C(NS(=O)(=O)c1ccc(Cl)cc1)c1ccccc1	u	-8%	6%	-6%	-9%	38%
CCOC(=O)c1cc2c(=O)n3ccccc3nc2n(Cc2ccco2)c1=NC(=O)c1ccccc1Br	x	u	u	89µM*	x	14µM*
CN(C)CCNC(=O)C(=O)Nc1cc2c3c(c1)CCC(=O)N3CCC2	0%	-21%	26%	-15%	x	-1%
Cc1noc(C)c1CSc1nc2ccccc2nc1NS(=O)(=O)c1ccc(Cl)cc1	-24%	79µM*	3%	-9%	0%	u
COc1ccc(C(=O)COC(=O)CCN2C(=O)C3CC=CCC3C2=O)c(OC)c1 (stereo not drawn)	4%[11.6 µM]	u	x	-12%	-17%	40µM*
Cc1ccc2c(c1)c1c(c(=O)n(-c3cccc(Cl)c3)c(=O)n1CC(=O)c1ccc(Cl)cc1)n2C	x	-14%	17%	1%	x	79µM*
CCN(CC)c1ccc(NC(=O)C2CC(=O)N(Cc3ccccc3)C2)cc1 (stereo not drawn)	-13%	-13%	-2%	-3%	32µM*	49%
CC(CCc1ccccc1)NC(=O)CNC(=O)c1ccccc1Br (stereo not drawn)	-17%	-14%	0%	-3%	x	32%
Cc1ccc(CNC(=O)c2c[nH]n3c(=O)c(Cc4ccc(F)cc4Cl)c(C)nc23)cc1	x	71µM*	50µM*	u	x	u
CCS(=O)(=O)c1ccc2oc(Nc3cccc(OC)c3)nc2c1	-6%	-12%	35µM*	-5%	3%	-10%
Cc1cc(C)c2oc(C(=O)Nc3ccc(S(=O)(=O)Nc4ncccn4)cc3)cc(=O)c2c1	x	-16%	1%	0%	x	11%
Cc1sc2ncnc(N3CCN(Cc4ccccc4)CC3)c2c1-c1ccccc1	3%[11.6 µM]	-23%	-1%	u	x	89µM*
COc1cc(CCC(=O)OCC(=O)Nc2ncc(Cl)cc2Cl)cc(OC)c1OC	-13%[57.1 µM]	11µM*	79µM*	-26%	-3%	u
